Measured values from PubChem BioAssay.
Calls of active or inactive are those of the source.

How the values were obtained:
[1] = binders of probe aFSTL3 on microarray, primary screen, stem cell growth factor project, biochemical, small-molecule microarray, fluorescence 635/667 (AID 1064); conditions: higher = more signal;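 further: measures binding of the biotinylated anti-FSTL3 antibody to printed compounds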
[2] = binders from COS7 lysate, DM2A8 probe, primary screen, torsin A project, cell lysate, small-molecule microarray, fluorescence 635/667 (AID 1065); conditions: higher = more signal, COS7 lysate expressing mutant human TOR1A
[3] = binders of probe aFGF2 on microarray, primary screen, stem cell growth factor project, biochemical, small-molecule microarray, fluorescence 635/667 (AID 1067); conditions: higher = more signal;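 further: measures binding of biotinylated aFGF2 protein to printed compounds on slides; z-score merges feature fluorescence and signal-to-noise across triplicate slides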
[4] = binders of probe aFGF10 on microarray, primary screen, stem cell growth factor project, biochemical, small-molecule microarray, fluorescence 635/667 (AID 1071); conditions: higher = more signal;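 further: score merges 667 nm spot intensity and signal to noise from triplicate slides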
[5] = target: Neurogenic locus notch homolog protein 2 (Homo sapiens) (UniProt Q04721); experiment: Notch2 binders on small-molecule microarrays, primary screen, biochemical, small-molecule microarray, 635 nm fluorescence, stem cell growth factors (AID 1073); conditions: Notch2 binding, higher = more signal
[6] = target: Pro-neuregulin-1, membrane-bound isoform (Homo sapiens) (UniProt Q02297); experiment: NRG1 binders on small-molecule microarrays, primary screen, psychiatric disease protein project, biochemical, small-molecule microarray, fluorescence 635/667 (AID 1075); conditions: NRG1 binding, 635 nm fluorescence, higher = more signal;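 further: score combines 667 nm spot fluorescence with signal to noise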
Sequence of Pro-neuregulin-1, membrane-bound isoform (Homo sapiens) (Q02297 whole entry, looked up, the tested form may be a part, canonical isoform): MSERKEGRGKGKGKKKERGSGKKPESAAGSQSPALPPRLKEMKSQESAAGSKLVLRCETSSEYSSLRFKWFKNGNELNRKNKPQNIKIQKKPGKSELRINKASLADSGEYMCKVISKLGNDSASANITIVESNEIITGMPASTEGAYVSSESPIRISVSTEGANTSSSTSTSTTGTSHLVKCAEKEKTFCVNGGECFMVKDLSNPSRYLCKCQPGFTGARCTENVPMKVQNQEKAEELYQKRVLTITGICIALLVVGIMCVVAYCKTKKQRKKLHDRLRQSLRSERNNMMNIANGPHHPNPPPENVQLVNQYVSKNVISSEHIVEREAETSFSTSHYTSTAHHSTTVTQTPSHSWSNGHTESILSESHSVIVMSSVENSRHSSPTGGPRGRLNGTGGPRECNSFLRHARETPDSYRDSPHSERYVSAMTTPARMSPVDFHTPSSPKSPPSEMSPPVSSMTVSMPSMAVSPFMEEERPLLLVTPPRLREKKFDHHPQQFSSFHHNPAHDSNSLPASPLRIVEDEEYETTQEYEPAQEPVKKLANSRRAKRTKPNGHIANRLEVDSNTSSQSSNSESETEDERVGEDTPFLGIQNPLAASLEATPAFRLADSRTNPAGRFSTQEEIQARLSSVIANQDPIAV

[7] = tested on: Neuregulin-1 EGF-like domain; experiment: binders of neuregulin-1 EGF-like domain, primary screen, biochemical, small-molecule microarray, 635 nm fluorescence (AID 1081); conditions: small-molecule microarray binding, higher = more signal;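 further: binding of the protein to compounds printed on small-molecule microarray slides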
[8] = FRG1 promoter luciferase signal modulators, primary screen, FRG1 inhibition for FSHD, cell-based, C2C12 myotubes, firefly/Renilla luciferase, luminescence (AID 1084); conditions: higher = more signal, called active from +8 up or from −8 down
[9] = binders of probe aFST on microarray, primary screen, stem cell growth factor project, biochemical, small-molecule microarray, fluorescence 635/667 (AID 1086); conditions: higher = more signal;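 further: score merges 667 nm fluorescence with signal-to-noise of each printed compound spot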
[10] = binders of probe aHhip on microarray, primary screen, stem cell growth factor project, biochemical, small-molecule microarray, fluorescence 635/667 (AID 1087); conditions: higher = more signal;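 further: score merges spot fluorescence at 667nm with spot signal to noise ratio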
[11] = tested on: PRMT1 (protein arginine N-methyltransferase 1); experiment: PRMT1 binders on small-molecule microarrays, primary screen, biochemical, small-molecule microarray, 635 nm fluorescence (AID 1088); conditions: small-molecule microarray binding, higher = more signal;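 further: binding of Prmt1 protein to compounds spotted on small-molecule microarray slides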
[12] = yeast growth modulation, basal conditions, primary screen, YJM789 clinical isolate, OD600, 24 h (AID 1089);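 further: growth of clinical yeast isolate S. cerevisiae YJM 789 seeded 1000 cells per well; test concentration not given here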; conditions: S. cerevisiae YJM789 growth, higher = more signal, called active from +8 up or from −8 down
[13] = fission yeast growth modulation, primary screen, strain 972, OD600, 24 h, no modulator (AID 1090);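 further: basal condition with compound alone and no growth modifier present; test concentration not given here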; conditions: S. pombe 972 growth, higher = more signal, called active from +8 up or from −8 down
[14] = S. cerevisiae growth modulation with rapamycin, primary screen, strain BY4716, OD600, 96 h (AID 1091); conditions: higher = more signal, called active from +8 up or from −8 down; further: test concentration not given here
[15] = target: Torsin-1A-interacting protein 2 (Homo sapiens) (UniProt Q8NFQ8); experiment: LULL1 binders on small-molecule microarray, primary screen, cell lysate, human LULL1 lysate, 635/667 nm fluorescence (AID 1092); conditions: hLULL1 lysate binding, 635 nm fluorescence, higher = more signal;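 further: probe is lysate of COS7 cells overexpressing human LULL1; score merges per-feature 667 nm fluorescence with signal-to-noise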
Sequence of Torsin-1A-interacting protein 2 (Homo sapiens) (Q8NFQ8 whole entry, looked up): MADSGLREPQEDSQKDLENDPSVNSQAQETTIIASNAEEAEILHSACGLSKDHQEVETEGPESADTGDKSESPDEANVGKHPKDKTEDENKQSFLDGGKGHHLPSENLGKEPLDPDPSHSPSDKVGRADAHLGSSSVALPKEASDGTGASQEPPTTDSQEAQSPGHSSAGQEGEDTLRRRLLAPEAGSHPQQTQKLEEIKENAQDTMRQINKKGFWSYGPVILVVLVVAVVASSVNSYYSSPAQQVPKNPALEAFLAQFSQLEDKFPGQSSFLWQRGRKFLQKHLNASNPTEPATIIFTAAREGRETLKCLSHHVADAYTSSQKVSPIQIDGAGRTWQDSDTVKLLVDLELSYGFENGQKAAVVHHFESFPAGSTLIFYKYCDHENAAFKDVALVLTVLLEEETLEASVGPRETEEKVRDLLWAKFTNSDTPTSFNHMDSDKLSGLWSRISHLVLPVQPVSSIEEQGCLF

[16] = E. coli growth modulation, two-sided OD650, primary screen, E. coli filamentation project, strain DRC41, 24 h (AID 1093); conditions: OD650, 24 h, higher = more signal, called active from +8 up or from −8 down;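 further: MC1000 strain lacking acrAB efflux and sulA so SOS filamentation is blocked; test concentration not given here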
[17] = small-molecule microarray binders of probe aLefty2, primary screen, biochemical, biotinylated probe, 635/667 nm fluorescence (AID 1094); conditions: higher = more signal;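 further: score merges spot fluorescence near 667 nm with spot signal-to-noise ratio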
[18] = tested on: Noggin (protein binding on small-molecule microarray); experiment: Noggin binders on small-molecule microarray, primary screen, biochemical, 635/667 nm fluorescence (AID 1095); conditions: 635 nm fluorescence, higher = more signal;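 further: score merges 667 nm feature fluorescence with signal to noise over triplicate slides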
[19] = target: Neurogenic locus notch homolog protein 3 (Homo sapiens) (UniProt Q9UM47); experiment: NOTCH3 binders on small-molecule microarray, primary screen, biochemical, 635/667 nm fluorescence (AID 1096); conditions: NOTCH3 binding, 635 nm fluorescence, higher = more signal
Sequence of Neurogenic locus notch homolog protein 3 (Homo sapiens) (Q9UM47 whole entry, looked up): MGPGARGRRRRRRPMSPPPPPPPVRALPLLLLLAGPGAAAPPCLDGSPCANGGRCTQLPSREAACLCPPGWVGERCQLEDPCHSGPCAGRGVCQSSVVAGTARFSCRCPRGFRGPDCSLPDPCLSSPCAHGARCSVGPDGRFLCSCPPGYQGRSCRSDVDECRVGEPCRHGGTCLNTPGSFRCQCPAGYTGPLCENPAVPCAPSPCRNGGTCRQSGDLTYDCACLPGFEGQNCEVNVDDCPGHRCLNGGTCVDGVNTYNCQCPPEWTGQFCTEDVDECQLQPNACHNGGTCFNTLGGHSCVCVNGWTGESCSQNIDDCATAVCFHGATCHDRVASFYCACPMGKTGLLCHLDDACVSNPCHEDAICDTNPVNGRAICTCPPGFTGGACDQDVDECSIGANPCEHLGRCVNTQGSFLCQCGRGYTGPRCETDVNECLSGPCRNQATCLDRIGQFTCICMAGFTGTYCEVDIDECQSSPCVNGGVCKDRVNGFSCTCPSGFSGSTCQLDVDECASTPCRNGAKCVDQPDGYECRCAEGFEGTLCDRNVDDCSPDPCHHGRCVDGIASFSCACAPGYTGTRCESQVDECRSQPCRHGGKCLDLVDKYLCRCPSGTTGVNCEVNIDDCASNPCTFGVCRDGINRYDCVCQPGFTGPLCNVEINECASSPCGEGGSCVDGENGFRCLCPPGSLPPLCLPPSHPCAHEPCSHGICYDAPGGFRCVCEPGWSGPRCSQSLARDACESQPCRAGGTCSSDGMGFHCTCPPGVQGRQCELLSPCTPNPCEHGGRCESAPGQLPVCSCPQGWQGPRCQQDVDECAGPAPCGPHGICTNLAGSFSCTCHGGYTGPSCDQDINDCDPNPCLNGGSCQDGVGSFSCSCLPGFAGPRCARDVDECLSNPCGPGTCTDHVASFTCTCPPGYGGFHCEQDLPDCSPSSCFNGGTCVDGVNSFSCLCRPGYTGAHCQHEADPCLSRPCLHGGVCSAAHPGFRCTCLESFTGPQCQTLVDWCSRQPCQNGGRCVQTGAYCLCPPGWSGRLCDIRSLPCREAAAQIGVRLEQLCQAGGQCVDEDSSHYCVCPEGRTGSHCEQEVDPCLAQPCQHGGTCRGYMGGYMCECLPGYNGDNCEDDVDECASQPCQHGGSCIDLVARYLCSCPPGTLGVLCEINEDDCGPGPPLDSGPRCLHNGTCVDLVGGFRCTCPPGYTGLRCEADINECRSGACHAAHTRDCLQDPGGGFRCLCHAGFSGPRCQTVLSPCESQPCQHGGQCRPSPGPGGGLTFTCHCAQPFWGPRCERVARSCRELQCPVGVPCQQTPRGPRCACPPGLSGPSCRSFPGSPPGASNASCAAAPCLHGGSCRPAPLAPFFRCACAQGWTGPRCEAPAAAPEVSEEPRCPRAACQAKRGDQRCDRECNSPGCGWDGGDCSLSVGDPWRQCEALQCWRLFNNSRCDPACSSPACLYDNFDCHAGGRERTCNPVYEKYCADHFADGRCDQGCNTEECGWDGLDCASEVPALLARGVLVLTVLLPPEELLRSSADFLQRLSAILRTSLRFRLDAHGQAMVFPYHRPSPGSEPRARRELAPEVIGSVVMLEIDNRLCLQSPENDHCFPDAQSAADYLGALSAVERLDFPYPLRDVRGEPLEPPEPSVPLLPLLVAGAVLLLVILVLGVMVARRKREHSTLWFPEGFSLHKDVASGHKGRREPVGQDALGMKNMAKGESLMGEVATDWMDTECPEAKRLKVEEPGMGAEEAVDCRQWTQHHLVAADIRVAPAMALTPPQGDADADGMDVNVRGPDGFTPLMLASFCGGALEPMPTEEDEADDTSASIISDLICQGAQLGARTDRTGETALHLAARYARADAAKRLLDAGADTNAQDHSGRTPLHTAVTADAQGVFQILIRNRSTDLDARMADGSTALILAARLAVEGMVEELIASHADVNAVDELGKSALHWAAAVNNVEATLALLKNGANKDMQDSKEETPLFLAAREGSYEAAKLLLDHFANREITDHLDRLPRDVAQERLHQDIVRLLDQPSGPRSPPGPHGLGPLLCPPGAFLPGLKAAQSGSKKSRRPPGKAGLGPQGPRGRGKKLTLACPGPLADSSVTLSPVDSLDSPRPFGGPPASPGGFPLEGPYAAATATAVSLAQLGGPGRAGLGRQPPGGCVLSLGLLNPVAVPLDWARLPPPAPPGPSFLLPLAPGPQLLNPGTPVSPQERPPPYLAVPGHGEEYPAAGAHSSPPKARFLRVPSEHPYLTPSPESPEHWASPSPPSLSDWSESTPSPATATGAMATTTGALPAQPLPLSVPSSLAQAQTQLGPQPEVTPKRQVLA

[20] = small-molecule microarray binders of probe aEGFR, primary screen, biochemical, biotinylated probe, 635/667 nm fluorescence (AID 1097); conditions: higher = more signal;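 further: probe is a biotinylated anti-EGFR antibody binding compounds printed on slides; score combines fluorescence near 667 nm and signal to noise of each spot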

Compound	composite z-score [1]	composite z-score [2]	composite z-score [3]	composite z-score [4]	composite z-score [5]	composite z-score [6]	composite z-score [7]	z-score [8]	composite z-score [9]	composite z-score [10]	composite z-score [11]	z-score [12]	z-score [13]	z-score [14]	composite z-score [15]	z-score [16]	composite z-score [17]	composite z-score [18]	composite z-score [19]	composite z-score [20]
C=CC[C@@]1(C(=O)NCCCOC)N=C(c2ccc(OCCCO)cc2)O[C@@H]1c1ccccc1	0.513	1.09	0.0679	-0.562	-0.0215	1.84	1.15	-1.24 (inactive)	0.74	0.712	1.24	-3.84 (inactive)	-1.61 (inactive)	-0.725 (inactive)	3.37	0.734 (inactive)	0.211	0.0729	-0.741	0.0353
O=C(O)[C@@H]1[C@@H]2C(=O)N(c3ccccc3)C(=O)[C@@H]2C[C@@H]1Sc1ccccc1	0.305	-0.534	-0.0833	0.105	-0.0593	-0.141	0.695	1.06 (inactive)	-0.377	0.0505	-1.41	0.752 (inactive)	1.68 (inactive)	1.53 (inactive)	0.758	-0.686 (inactive)	0.251	-1.71	-1.56	0.196
Cc1ccc(S[C@]2(C(=O)NC(C)C)CC(=O)N(Cc3cc(C(F)(F)F)cc(C(F)(F)F)c3)[C@@H]2c2ccc(CO)cc2)cc1	0.0795	-0.662	-0.145	-0.898	-1.08	0.624	0.644	0.237 (inactive)	-0.803	-0.236	-0.44	-0.637 (inactive)	-1.03 (inactive)	-0.864 (inactive)	0.47	-0.0937 (inactive)	-0.117	-1.27	-1.27	-0.302
NCCCCCCNC(=O)[C@@H]1C[C@@H]2C(=O)N[C@@H](CCCCN)C(=O)N2[C@@H]1c1ccc(O)cc1	0.208	0.301	-0.0313	0.469	0.147	2.01	1.25	0.598 (inactive)	0.077	-0.149	1.44	-0.171 (inactive)	0.142 (inactive)	-1.38 (inactive)	2.47	0.445 (inactive)	0.362	0.367	0.549	0.217
N[C@@H](Cc1ccccc1)C(=O)NCc1cn(Cc2ccccc2)nn1	0.231	0.595	-0.0465	0.157	0.108	-0.191	1.04	0.46 (inactive)	0.145	-0.0296	0.05	0.246 (inactive)	-0.572 (inactive)	-1.05 (inactive)	-0.183	0.78 (inactive)	0.0582	0.465	-0.005	0.0282
CCCCCN1CC=CC23O[C@@H]4/C=C\CCC(C)OC(=O)C4[C@H]2C(=O)N(C(CO)C(C)C)[C@@H]3C1=O (stereo not given in full)	-1.2	-0.456	-0.245	-0.246	-0.406	1.21	1.38	-0.23 (inactive)	-0.592	-0.457	0.0839	-0.646 (inactive)	-0.957 (inactive)	-1.02 (inactive)	2.1	1.5 (inactive)	-0.506	-0.087	0.165	-0.14
O=C(Cc1ccccc1)[C@H]1C2C=CCCC(c3ccccc3)=C2CN1Cc1ccccc1 (stereo not given in full)	-0.138	1.24	-0.085	0.0623	-0.0515	-0.473	-0.122	-1.2 (inactive)	-0.205	0.0722	0.044	-0.213 (inactive)	-1.29 (inactive)	-0.481 (inactive)	-0.862	2.42 (inactive)	-0.207	-0.0884	-0.433	-0.0828
Cc1ccc(S[C@]2(C(=O)NCC(F)(F)F)CC(=O)N(Cc3cc(C(F)(F)F)cc(C(F)(F)F)c3)[C@@H]2c2ccc(CO)cc2I)cc1	0.225	1.52	-0.128	-0.41	-1.14	0.848	0.434	-0.326 (inactive)	-0.666	-0.409	-0.0631	-2.58 (inactive)	-2.58 (inactive)	-0.857 (inactive)	-0.0923	-0.3 (inactive)	-0.054	-0.716	-1.32	-0.556
[N-]=[N+]=NCc1ccccc1[C@@H]1OC(c2ccc(OCCCO)cc2)=N[C@]1(CCS(=O)(=O)c1ccccc1)C(=O)O	0.561	-0.0845	0.0116	0.396	0.797	1.92	0.733	5.28 (inactive)	0.641	-0.0994	0.627	0.302 (inactive)	0.76 (inactive)	0.248 (inactive)	3.31	0.177 (inactive)	0.17	-0.823	0.123	-0.0535
C=C[C@@H](OC)[C@H](OC(=O)Nc1ccc(OC)cc1)c1ccc(O)c(F)c1	-0.122	1.6	-0.142	-0.528	-1.25	0.749	1.15	3.87 (inactive)	-0.39	-0.0994	0.882	-1.48 (inactive)	-4.59 (inactive)	0.144 (inactive)	1.16	1.19 (inactive)	-0.183	0.638	0.0981	-0.199
